Active and inactive are the calls of the source. Unless noted, no rule for the calls is given here.
What was measured:
[1] = A549 cell viability effects, profiling panel, calcein-AM fluorescence, 48 h, basal (AID 1162); conditions: higher = more signal; also: test concentration not given here
[2] = adipocyte viability effects, profiling panel, cell-based, 3T3-L1 adipocytes, calcein-AM fluorescence, 48 h, basal (AID 1163); conditions: 3T3-L1 adipocytes viability, higher = more signal; also: test concentration not given here
[3] = HepG2 cell viability effects, profiling panel, calcein-AM fluorescence, 48 h, basal (AID 1164); conditions: higher = more signal; also: test concentration not given here
[4] = MM1S cell viability effects, profiling panel, calcein-AM fluorescence, 48 h, basal (AID 1165); conditions: higher = more signal;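 also: viability of MM1S multiple myeloma cells under basal unstimulated conditions; test concentration not given here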
[5] = basal RPMI8226 viability, no added stimulus, profiling panel, cell-based, calcein-AM fluorescence, 48 h, PK04 Diversity Set (AID 1166); conditions: RPMI8226 myeloma viability, higher = more signal;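 also: cells grown under basal conditions without added stimulus; test concentration not given here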
[6] = basal HepG2 mitochondrial membrane potential changes, profiling panel, cell-based, JC-1 fluorescence, 24 h, 100 nL compound (AID 1167); conditions: higher = more signal; also: test concentration not given here
[7] = basal 3T3-L1 adipocyte mitochondrial potential changes, profiling panel, cell-based, JC-1 fluorescence, 3T3-L1 adipocytes, 24 h, 100 nL compound (AID 1168); conditions: JC-1 mitochondrial fluorescence, higher = more signal, called active from +8 up or from −8 down; also: test concentration not given here
[8] = basal RPMI8226 mitochondrial membrane potential changes, profiling panel, cell-based, JC-1 fluorescence, 24 h, 100 nL compound (AID 1169); conditions: RPMI8226 myeloma, JC-1 mitochondrial potential fluorescence, higher = more signal; also: test concentration not given here
[9] = basal MM1S mitochondrial membrane potential changes, profiling panel, cell-based, JC-1 fluorescence, 24 h, 100 nL compound (AID 1170); conditions: higher = more signal; also: test concentration not given here
[10] = A549 lung cancer cell viability effects, profiling panel, resazurin fluorescence, 24 h, PK04 Diversity Set (AID 1171); conditions: higher = more signal, called active from +8 up or from −8 down; also: test concentration not given here
[11] = HepG2 liver cancer cell viability effects, profiling panel, resazurin fluorescence, 24 h, PK04 Diversity Set (AID 1172); conditions: higher = more signal; also: test concentration not given here
[12] = basal S. cerevisiae growth modulation, no modifier, primary screen, OD600, strain BY4716, 24 h, basal condition (AID 1173); conditions: OD600, 24 h, higher = more signal, called active from +8 up or from −8 down
[13] = MM1S myeloma cell viability, profiling panel, resazurin fluorescence, basal, 24 h, PK04 Diversity Set (AID 1174); conditions: higher = more signal, called active from +8 up or from −8 down;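 also: MM1S multiple myeloma cell line; test concentration not given here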
[14] = target: Dihydroorotate dehydrogenase (quinone), mitochondrial (Plasmodium falciparum (isolate 3D7)) (UniProt Q08210); assay: PfDHODH enzyme inhibitors, primary screen, biochemical, C-terminal His tag, absorbance 600 nm (AID 1175); conditions: DCIP absorbance 600 nm, higher = more signal, called active from +8 up or from −8 down;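 also: recombinant parasite enzyme with a five histidine tag at its C terminus; test concentration not given here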
[15] = P. aeruginosa biofilm formation inhibitors, primary screen, strain PAO1, LB-PBS medium, absorbance 600 nm (AID 1176); also: test concentration not given here; conditions: P. aeruginosa PAO1 growth/biofilm, A600, 12 h; higher = more signal
[16] = S. cerevisiae RM11-1a growth modifiers, primary screen, strain RM11-1a, OD600, basal, 24 h (AID 1177); conditions: OD600, 24 h, higher = more signal, called active from +8 up or from −8 down;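 also: cultures grown under basal conditions with no added stressor; test concentration not given here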
[17] = E. coli acrAB mutant growth effects, primary screen, E. coli filamentation inducers, strain DRC39, OD650, 24 h (AID 1178); conditions: higher = more signal, called active from +8 up or from −8 down;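 also: growth measured as culture turbidity by optical density at 650 nm; test concentration not given here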
[18] = E. coli acrAB mutant growth effects, primary screen, E. coli filamentation inducers, strain DRC39, OD650, 48 h (AID 1179);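 also: screen aims at cell division blockers that make cells filament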; conditions: E. coli DRC39 delta-acrAB growth, higher = more signal, called active from +8 up or from −8 down
[19] = RPMI8226 myeloma cell viability, profiling panel, resazurin fluorescence, basal, 24 h, PK04 Diversity Set (AID 1180); conditions: higher = more signal;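 also: RPMI8826 multiple myeloma cell line at 5000 cells per well; test concentration not given here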
[20] = target: E3 ubiquitin-protein ligase XIAP (Homo sapiens) (UniProt P98170); assay: XIAP binders, primary screen, biophysical, small-molecule microarray, fluorescence 635 nm (AID 1181); conditions: small-molecule microarray binding, higher = more signal;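 also: score merges 667 nm emission and signal to noise over triplicate slides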
Chain of E3 ubiquitin-protein ligase XIAP (Homo sapiens) (P98170 whole entry, looked up): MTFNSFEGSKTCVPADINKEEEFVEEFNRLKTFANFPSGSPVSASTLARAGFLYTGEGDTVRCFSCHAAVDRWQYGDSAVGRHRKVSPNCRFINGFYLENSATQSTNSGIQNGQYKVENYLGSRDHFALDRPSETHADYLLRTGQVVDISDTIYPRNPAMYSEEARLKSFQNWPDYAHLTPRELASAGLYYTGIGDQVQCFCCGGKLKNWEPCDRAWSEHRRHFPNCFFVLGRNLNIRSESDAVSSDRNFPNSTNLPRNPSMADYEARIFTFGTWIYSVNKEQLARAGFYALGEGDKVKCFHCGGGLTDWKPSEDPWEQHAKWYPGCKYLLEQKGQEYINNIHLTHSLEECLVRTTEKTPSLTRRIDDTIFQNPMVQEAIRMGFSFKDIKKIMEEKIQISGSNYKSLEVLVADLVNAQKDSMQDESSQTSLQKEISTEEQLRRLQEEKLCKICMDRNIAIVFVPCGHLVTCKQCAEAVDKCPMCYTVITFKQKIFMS

Chain of Dihydroorotate dehydrogenase (quinone), mitochondrial (Plasmodium falciparum (isolate 3D7)) (Q08210 whole entry, looked up): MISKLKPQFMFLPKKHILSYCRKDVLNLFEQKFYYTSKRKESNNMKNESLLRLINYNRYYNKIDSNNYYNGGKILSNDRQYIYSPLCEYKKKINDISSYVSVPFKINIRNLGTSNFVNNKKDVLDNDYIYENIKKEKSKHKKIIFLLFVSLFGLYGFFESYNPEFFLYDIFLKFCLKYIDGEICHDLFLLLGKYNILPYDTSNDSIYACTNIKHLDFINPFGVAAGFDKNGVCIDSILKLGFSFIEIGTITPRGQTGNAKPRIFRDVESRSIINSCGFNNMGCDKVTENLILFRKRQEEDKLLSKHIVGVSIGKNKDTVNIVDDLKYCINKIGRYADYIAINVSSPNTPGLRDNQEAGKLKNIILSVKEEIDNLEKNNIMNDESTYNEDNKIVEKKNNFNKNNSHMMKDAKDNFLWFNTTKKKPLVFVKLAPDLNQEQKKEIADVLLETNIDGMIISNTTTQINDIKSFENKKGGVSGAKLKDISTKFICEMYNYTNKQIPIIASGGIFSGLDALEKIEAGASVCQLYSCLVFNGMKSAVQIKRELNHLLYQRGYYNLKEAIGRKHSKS

SMILES | z-score [1] | z-score [2] | z-score [3] | z-score [4] | z-score [5] | z-score [6] | z-score [7] | z-score [8] | z-score [9] | z-score [10] | z-score [11] | z-score [12] | z-score [13] | composite z-score [14] | z-score [15] | z-score [16] | z-score [17] | z-score [18] | z-score [19] | composite z-score [20]
COc1cc(CO)cc(I)c1O[C@H]1C=C(C(=O)NCCO)C[C@@H](NC[C@@H]2CCCO2)[C@@H]1O | 1 | -0.134 | 0.7 | 0.583 | 0.327 | 0.65 | 0.239 (inactive) | -0.18 | -1.9 | 0.222 (inactive) | 0.773 | -0.813 (inactive) | -0.292 (inactive) | 0.459 (inactive) | 0.0694 (inactive) | 0.683 (inactive) | 1.16 (inactive) | 0.915 (inactive) | 0.577 | -0.13
[N-]=[N+]=Nc1ccccc1C[C@]1(C(=O)NCc2ccccc2)N=C(c2ccc(OCCCO)cc2)O[C@H]1c1ccccc1N=[N+]=[N-] | -1.33 | 0.0309 | -1.2 | -2.94 | -3.55 | 1.58 | 0.00967 (inactive) | -1.18 | -2.49 | -1.6 (inactive) | -1.17 | 0.371 (inactive) | -3.49 (inactive) | 0.535 (inactive) | 1.13 (inactive) | 0.879 (inactive) | -0.377 (inactive) | -0.0802 (inactive) | -2.83 | 0.0097
O=C1N(CCS(=O)(=O)c2ccccc2)c2ccccc2[C@@H]2OC(c3ccc(OCCCO)cc3)=N[C@]12Cc1ccccc1 | 0.661 | 1.33 | 0.993 | -2.75 | -1.58 | 0.637 | 2.24 (inactive) | -0.407 | -0.989 | -2.13 (inactive) | 0.292 | -0.237 (inactive) | -3.11 (inactive) | -1.52 (inactive) | 0.755 (inactive) | 0.289 (inactive) | 1.11 (inactive) | 1.03 (inactive) | -1.95 | 0.0999
COC(=O)[C@@]1(Cc2ccc(OC)cc2)[C@H]2c3cc(C(=O)N4CCCC4)n(CCc4ccc(O)c(O)c4)c3C[C@H]2CN1C(=O)c1ccccc1 | -0.393 | 0.609 | -0.0727 | -3.36 | -2.19 | 0.923 | -1.13 (inactive) | -0.445 | -1.13 | -0.0046 (inactive) | -1.37 | 1.04 (inactive) | -1.79 (inactive) | -0.487 (inactive) | 2.16 (inactive) | 0.397 (inactive) | -0.215 (inactive) | -0.163 (inactive) | -1.33 | 0.0517
O=C1O[C@H](c2ccccc2)[C@H](c2ccccc2)N2[C@H]1[C@@H](C(=O)NC[C@H](O)c1ccccc1)[C@]1(C(=O)Nc3ccccc31)[C@H]2c1ccc(O)cc1 | -0.184 | 0.279 | -0.454 | -2.03 | -3.84 | -3.2 | -0.104 (inactive) | -0.933 | -1.03 | -0.377 (inactive) | -1 | 0.0934 (inactive) | -1.16 (inactive) | 0.668 (inactive) | 0.346 (inactive) | 1.46 (inactive) | 0.759 (inactive) | 0.315 (inactive) | -2.77 | 0.166
COC(=O)[C@@]1(Cc2ccccc2)[C@H]2c3cc(C(=O)N(C)C)n(CCc4c[nH]c5ccc(O)cc45)c3C[C@H]2CN1C(=O)c1ccccc1 | -0.206 | 0.389 | 1.22 | -0.988 | -0.235 | -1.3 | -0.215 (inactive) | -0.532 | -1.57 | 0.349 (inactive) | 0.236 | 0.412 (inactive) | -1.18 (inactive) | -0.568 (inactive) | 1.07 (inactive) | -0.438 (inactive) | 0.117 (inactive) | 0.29 (inactive) | -1.27 | -0.0261
COc1ccc([Si](C)(C)[C@@H]2[C@@H](CCn3cc(CCO)nn3)O[C@]3(C(=O)N(Cc4cccc(N5C(=O)c6cccc7cccc5c67)c4)c4ccccc43)[C@H]2C)cc1 | -2.01 | 1.32 | -4.46 | -2.86 | -4.41 | -0.414 | 1.02 (inactive) | -0.931 | -2.16 | -3.53 (inactive) | -3.66 | 0.348 (inactive) | -6.83 (inactive) | 0.0598 (inactive) | -0.459 (inactive) | 1.69 (inactive) | -0.162 (inactive) | -0.831 (inactive) | -6.09 | -0.0999
CCCC(=O)N(CCc1c[nH]c2ccccc12)[C@@H]1CC(C(=O)NCCO)=C[C@H](Oc2c(I)cc(CO)cc2OC)[C@H]1O | 0.0593 | -0.0939 | 0.0635 | 0.704 | 0.0598 | 0.149 | -0.937 (inactive) | -0.178 | -1.49 | -0.558 (inactive) | 0.627 | -1.22 (inactive) | -0.176 (inactive) | 0.0595 (inactive) | 0.789 (inactive) | 0.152 (inactive) | 0.336 (inactive) | 0.582 (inactive) | 0.114 | -0.222
O=C(NCCN1CCOCC1)[C@@H]1c2ccccc2C(=O)N(Cc2cc(C(F)(F)F)cc(C(F)(F)F)c2)[C@H]1c1ccc(CO)cc1 | 1.79 | -0.587 | 1.82 | 0.266 | -0.0119 | 2.85 | 0.252 (inactive) | -0.021 | -0.227 | 0.0288 (inactive) | -0.731 | 0.164 (inactive) | 0.0896 (inactive) | 0.434 (inactive) | 0.224 (inactive) | 0.842 (inactive) | 1.06 (inactive) | 0.321 (inactive) | 0.0838 | -0.242
